# Measurements reported in PubChem BioAssay AID652042 (Broad Institute, 2013).
# About 350 (32%) of roughly 1,100 compounds were called active. The rule behind the calls is not given here. These entries were drawn from the full list. Measured potencies and affinities stand elsewhere.
# Assay: viability loss in CEM21 cells – cell-based, CellTiter-Glo luminescence, cherry-picked, cytotoxicity control for viral fusion inhibitor project, dose response (AID 652042)
# Conditions: CellTiter-Glo ATP luminescence, 24 h; series mostly up to 35 µM; activity change, negative = cytotoxicity: at the top concentration
row,SMILES,"activity change, negative = cytotoxicity"
1,COc1ccc([C@@H]2[C@@H]3C(=O)N(C(C)(C)C)C(=O)[C@@H]3[C@]3(CC(C)C)C(=O)N(c4cccc(Br)c4)C(=O)N23)cc1,1.72% (inactive)
2,COc1ccc(Cn2nnnc2C(c2cc3cccc(C)c3[nH]c2=O)N2CCOCC2)cc1 (stereo not given),-2.74% (inactive)
3,COc1ccc(C(C(=O)NC2CCCC2)N(C(=O)c2ccoc2C)c2ccc(C)cc2)cc1 (stereo not given),-24% (inactive)
4,O=C(NCc1ccco1)c1ccc(Cn2c(=O)c3ccccc3n(Cc3cccc(F)c3)c2=O)cc1,3.08% (inactive)
5,CCC(=O)N(C)C(c1ccccc1Cl)c1nnnn1-c1c(C)cccc1C (stereo not given),-15.6% (inactive)
6,CCCCCCOc1ccc(OC(=O)c2ccncc2)cc1,-12.3% (inactive)
7,O=C(Nc1ccc(CN2CCS(=O)(=O)CC2)cc1)c1ccc(C(F)(F)F)cc1,-21.8% (inactive)
8,C[C@@H]1CNC(=O)c2c(C(=O)N(C)Cc3ccccc3)ncn21,-18.7% (inactive)
9,O=C1[C@H]2[C@@H](C3CC3)N3C(=O)CN(CC4CC4)C(=O)[C@@]3(Cc3ccccc3)[C@H]2C(=O)N1c1ccccc1,0.041% (inactive)
10,CC1(C(=O)N/N=C/c2ccc3c(c2)OCO3)CC1(Br)Br (stereo not given),1.88% (inactive)
11,COc1cc(/C=N/NS(=O)(=O)c2ccc(C)cc2)ccc1OCc1ccc(C(=O)O)cc1,4.25% (inactive)
12,CC1(C(=O)N/N=C/c2cc3c(cc2Br)OCO3)CC1(Br)Br (stereo not given),-5.08% (inactive)
13,Cc1ccsc1/C=N/Nc1cccc(C(=O)O)c1,-7.18% (inactive)
14,CCCn1c(=S)[nH]c2cc(C(=O)N3CCCC(C(=O)OCC)C3)ccc2c1=O (stereo not given),-16.8% (inactive)
15,Cc1cc(C(=O)CN2C(=O)c3ccccc3S2(=O)=O)c(C)n1CC1CCCO1 (stereo not given),7.48% (inactive)
16,O=C(NC1=NCCS1)C1COc2ccccc2O1 (stereo not given),-11.6% (inactive)
17,O=C(Nc1ccc(S(=O)(=O)N2CCCC2)cc1)c1ccc(CN2CCOCC2)cc1,-13.1% (inactive)
18,COC(=O)c1ccc(NC(=O)c2ccc(CN3CCOCC3)cc2)cc1,-6.47% (inactive)
19,O=S(=O)(c1ccc(Cl)cc1)N1CCCN(c2nc3ccc(Cl)cc3s2)CC1,-15.6% (inactive)
20,O=C(CC1C(=O)NCCN1Cc1cccc(F)c1)NC1CCCCC1 (stereo not given),0.283% (inactive)
21,CC(C)(C)c1ccc(OCCC(=O)Nc2cccc(S(=O)(=O)N3CCOCC3)c2)cc1,-11.4% (inactive)
22,COc1ccc(NC(=O)Nc2ccc3c(c2)N(C)C(=O)CS3)cc1Cl,-20.2% (inactive)
23,CCOc1ccccc1N(C(=O)CNC(=O)c1ccco1)C(C(=O)NC1CCCC1)c1cccnc1 (stereo not given),-6.89% (inactive)

row,SMILES,"activity change, negative = cytotoxicity"
1,CCOc1ccc(S(=O)(=O)NCc2ccncc2)cc1,-16.8% (inactive)
2,O=C(C[C@@H]1C[C@H]2c3cc(NC(=O)C4CCOCC4)ccc3O[C@H]2[C@H](CO)O1)NCc1ccccc1F,-1.23% (inactive)
3,CC(C)NC(=O)Nc1ccc2c(c1)C(=O)N([C@@H](C)CO)C[C@@H](C)[C@@H](CN(C)C(=O)CCC(F)(F)F)OCCCC[C@@H](C)O2,-0.148% (inactive)
4,CO[C@H]1CN(C)C(=O)c2cc(NC(C)=O)ccc2OC[C@@H](C)N(Cc2nccs2)C[C@H]1C,-4.5% (inactive)
5,COc1ccccc1NC(=O)N[C@@H]1C=C[C@H](CC(=O)NCc2ccc(Cl)c(Cl)c2)O[C@@H]1CO,-8.5% (inactive)
6,CC(NC(=O)CN(C)CC(=O)Nc1ccc(Cl)c(C(F)(F)F)c1)c1ccccc1 (stereo not given),-20.4% (inactive)
7,Cc1cccc(N2C(=O)N3[C@H](c4ccc(Br)cc4)[C@@H]4C(=O)N(C(C)(C)C)C(=O)[C@@H]4[C@]3(C)C2=O)c1,-2.6% (inactive)
8,COc1cc2c(c(OC)c1OC)[C@@]1(c3ccccc3)CCCC[C@H]1[C@@H]2NC(=O)C(F)(F)F,-4.67% (inactive)
9,Cc1ccccc1OCCCCn1cnc2ccccc21,-3.25% [at 16 µM] (inactive)
10,CC[C@]1(C(=O)OC)[C@H]2C(=O)N(Cc3ccccc3)C(=O)[C@H]2[C@H]2CN=C(SCc3ccccc3)N21,-11.6% (inactive)
11,COc1ccc(OC)c(-c2cc(C(=O)Nc3c(C)nn(Cc4ccc(Cl)cc4)c3C)no2)c1,-11.3% (inactive)
12,Cc1ccc(CSCCNC(=O)c2ccc(Cl)c(S(=O)(=O)N3CCOCC3)c2)cc1,-18.7% (inactive)
13,COc1ccc([C@@H]2[C@@H]3C(=O)N(C(C)(C)C)C(=O)[C@@H]3[C@]3(CC(C)C)C(=O)N(c4ccc(C(F)(F)F)cc4)C(=O)N23)cc1,0.418% (inactive)
14,CC1(C(=O)NCc2ccc3c(c2)OCO3)CCN1Cc1csc2ccccc12 (stereo not given),-10.1% (inactive)
15,O=C(c1ccc(Cl)s1)N1CCN(c2nc3ccccc3s2)CC1,-12.8% (inactive)
16,CC1CCc2c(sc3ncnc(N4CCOCC4)c23)C1 (stereo not given),-0.353% (inactive)
17,CCN1C(=O)[C@H]2[C@@H](c3ccc(C)cc3)N3C(=O)N(c4ccc(C(F)(F)F)cc4)C(=O)[C@@]3(CC(C)C)[C@H]2C1=O,-11.3% (inactive)
18,CCOc1c(C)cnc2c1c(=O)n(Cc1ccc(Cl)cc1)c(=O)n2C,-4.47% (inactive)
19,Cc1ccc2cc(C#N)c(NCCNC(=O)C3CC3)nc2c1C,-7.75% (inactive)
20,COc1ccc(S(=O)(=O)Nc2ccc3c(c2)CC(=O)N([C@@H](C)CO)C[C@H](C)[C@H](CN(C)S(=O)(=O)c2cccs2)O3)cc1,0.186% (inactive)
21,CCCc1cc(C(=O)NCc2ccc(OC)cc2)no1,-1.74% (inactive)
22,COc1ccc(CCC(C)NCc2cc(OC)cc(OC)c2)cc1 (stereo not given),-6.55% (inactive)
23,COc1cc(C(=O)N2CCN(c3ncnc4sc(C)c(C)c34)CC2)cc(OC)c1OC,-21.1% (inactive)

row,SMILES,"activity change, negative = cytotoxicity"
1,Cc1ccc(OCCN2CCN(c3ncnc4sc(C)c(C)c34)CC2)cc1,-27.5% (inactive)
2,CN(C)C(=O)C[C@H]1C[C@@H]2c3cc(NC(=O)NC4CCCCC4)ccc3O[C@@H]2[C@H](CO)O1,4.2% (inactive)
3,CCN(C[C@H]1N[C@@](C)(C(=O)OC)[C@H]2C(=O)N(Cc3ccccc3)C(=O)[C@@H]12)C(=O)c1ccc(C(C)(C)C)cc1,-7.41% (inactive)
4,O=C(Nc1ccc(Oc2ccccc2)cc1)c1csc([C@H]2C[C@H](O)[C@@H](CO)O2)n1,-16.4% (inactive)
5,c1csc(CNc2ncnc3sccc23)c1,-7.21% (inactive)
6,CCN(CC(=O)Nc1cc(Cl)ccc1C)C(=O)c1ccc(=O)n(Cc2ccccc2)n1,0.209% (inactive)
7,O=C(NCC(=O)N1CCN(c2ncccn2)CC1)c1ccccc1OC(F)F,-0.419% (inactive)
8,O=C(CCCn1c(=S)[nH]c2cc3c(cc2c1=O)OCO3)N1CCN(c2ccc(Cl)cc2)CC1,-10.7% (inactive)
9,O=C(Nc1ccc(N2CCN(C(=O)c3ccccc3)CC2)c(Cl)c1)c1cccnc1,-16.1% (inactive)
10,S=c1[nH]cc(-c2ccccc2)n1-c1cccc(Cl)c1,-0.899% (inactive)
11,CCOc1ccc(NC2c3ccccc3C(=O)N2Cc2ccco2)cc1 (stereo not given),-2.14% (inactive)
12,CC1CN(S(=O)(=O)c2cc(C(=O)NCCC3=CCCCC3)ccc2Cl)CC(C)O1 (stereo not given),-1.11% [at 8 µM] (inactive)
13,COc1ccc(Cl)cc1NC(=O)Nc1cnccn1,0.955% (inactive)
14,COc1ccc(OCC(=O)Nc2cc(-c3nn(C)c(=O)c4ccccc34)ccc2OC)cc1,-3.59% (inactive)
15,COC(=O)[C@@]1(Cc2ccccc2)[C@H]2C(=O)N(Cc3ccccc3)C(=O)[C@H]2[C@H]2CN=C(SCc3ccc(C#N)cc3)N21,-6.15% (inactive)
16,O=C(CN1C(=O)c2ccccc2S1(=O)=O)c1ccc2c(c1)OCCCO2,-0.421% (inactive)
17,CCc1ccc(-c2nc(CN3CCC(C(=O)NCCc4ccc(OC)c(OC)c4)CC3)c(C)o2)cc1,-24.4% (inactive)
18,Cc1oc(-c2ccccc2F)nc1CN1CCC(C(=O)NCCC2=CCCCC2)CC1,-12.8% (inactive)
19,CN1CC(c2ccccc2)C2(COc3ccccc3C2=O)C12C(=O)Nc1ccccc12 (stereo not given),-15.8% (inactive)
20,COc1ccccc1S(=O)(=O)n1cc(Cc2ccccc2)c(N)n1,-1.81% (inactive)
21,CCOC(=O)c1c(CSc2ccccc2)oc2cc(Br)c(O)c(CN(C)C)c12,-17.8% (inactive)
22,CC(=O)C1=C(C)NC(=S)NC1c1ccccc1 (stereo not given),-0.735% (inactive)
23,c1ccc2c(c1)ncn2CCCCOc1ccc2c(c1)CCC2,1.14% [at 8 µM] (inactive)

row,SMILES,"activity change, negative = cytotoxicity"
1,CC1CCN(C(=O)c2ncn3c2C(=O)NC[C@@H]3C)CC1,-3.77% (inactive)
2,C[C@H]1CNC(=O)c2c(C(=O)N3CCN(c4ccccc4)CC3)ncn21,-0.09% (inactive)
3,Cn1c(CN2CCCCC2)nc2cc(NC(=O)c3ccc(Cl)cc3)ccc21,-23.7% (inactive)
4,Cc1ccc(NS(=O)(=O)c2cc(C(=O)N(C)C3CCN(C)CC3)ccc2Cl)cc1Cl,-1.93% (inactive)
5,COc1ccc2[nH]c(=O)c(CN(Cc3nnnn3Cc3ccccc3)CC3CCCO3)cc2c1 (stereo not given),-6.18% (inactive)
6,COc1ccc(OCC(=O)Nc2ccccc2N2CCCCC2)cc1,-36.7% (inactive)
7,CCC(C)(C)NC(=O)C(c1ccccc1F)N(Cc1ccco1)C(=O)c1csnn1 (stereo not given),1.6% (inactive)
8,CO[C@@H]1CN(C)C(=O)c2cc(NC(=O)Nc3ccc(Cl)cc3)ccc2OC[C@H](C)N(C)C[C@H]1C,-16% (inactive)
9,CC[C@@]1(C(=O)OC)N[C@H](CN(C)C(=O)Nc2ccc(F)cc2)[C@@H]2C(=O)N(Cc3ccccc3)C(=O)[C@@H]21,-3.66% (inactive)
10,Cc1nc2sc(C(c3ccco3)N3CCC(Cc4ccccc4)CC3)c(O)n2n1 (stereo not given),-4.26% (inactive)
11,CN(C)C(=O)C[C@@H]1C[C@H]2c3cc(NS(=O)(=O)c4ccc(F)cc4)ccc3O[C@H]2[C@H](CO)O1,-7.21% (inactive)
12,O=C(CN1CCN(Cc2ccc(Cl)cc2)C1=O)NCCCN1CCN(c2ccc(F)cc2)CC1,-15.2% (inactive)
13,Clc1ccc(-c2csc3ncnc(NCCN4CCOCC4)c23)cc1,-7.06% (inactive)
14,CC(C)CN(C(=O)c1ccc(S(=O)(=O)N2CCCCC2)cc1)C1CCS(=O)(=O)C1 (stereo not given),1.04% (inactive)
15,CC[C@@]12C(=O)N(c3ccc(C)cc3)C(=O)N1[C@H](c1ccc(Br)cc1)[C@@H]1C(=O)N(C(C)(C)C)C(=O)[C@@H]12,-10.3% (inactive)
16,O=c1[nH]c(=O)n([C@H]2C[C@H](O)[C@@H](CO)O2)cc1F,-12% (inactive)
17,COc1ccc(C(O)(C2CCCCC2)C(CN2CCOCC2)c2ccccc2)cc1 (stereo not given),-24.5% (inactive)
18,CCOc1ccc(C(=O)C2CCN(CC(=O)Nc3ccccc3N3CCOCC3)CC2)cc1,-23.5% (inactive)
19,CCOc1ccc(OCc2cccc(C(=O)N3CCOCC3)c2)cc1,-3.5% (inactive)
20,CC(C)(COC(=O)C(c1ccccc1)c1ccccc1)CN1CCOCC1,-1.1% (inactive)
21,CCCNC(=O)c1ccccc1NC(=O)c1ccccc1N(C)S(=O)(=O)c1ccccc1,-20.5% (inactive)
